Results: PubChem BioAssay (NCATS)
Inconclusive results are not listed. The source made the active and inactive calls. Unless noted, calls come from the whole dose curve; as a rule, active = well fitted cell-killing curve with a large enough effect; inconclusive = small, poorly fitted or top-dose-only effect, or effect the other way; inactive = no such curve, though single readings can be large or run the other way.

Legend:
[1] = Quantitative High-Throughput drug screen in 47 multiple myeloma cell lines against the NCATS MIPE library collection: RPMI8226_ATCC cell viability assay (AID 1919871); note: nearly all actives have a fitted effect of over 30% in size; note: potency is the fitted concentration of half-maximal effect
Procedure, shortened: (§1)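 500 cells/well per myeloma line exposed to pinned MIPE 4.0 compounds for 48 h at 37 °C, 5% CO2. Viability read as ATP by CellTiter-Glo luminescence, normalised to DMSO-only (100%) and media-only (0%) wells.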

[2] = Quantitative High-Throughput drug screen in 47 multiple myeloma cell lines against the NCATS MIPE library collection: OPM2_DSMZ cell viability assay (AID 1919872); note: nearly all actives have a fitted effect of over 30% in size; note: potency is the fitted concentration of half-maximal effect
Procedure, shortened: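 Primary qHTS used for cherry-picking: cells at 500/well, library compounds for 48 h (37C, 5% CO2), luminescent ATP assay.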

[3] = Quantitative High-Throughput drug screen in 47 multiple myeloma cell lines against the NCATS MIPE library collection: KMS11_JCRBsus cell viability assay (AID 1919873); note: nearly all actives have a fitted effect of over 50% in size; note: potency is the fitted concentration of half-maximal effect
Procedure, shortened: as §1

[4] = Quantitative High-Throughput drug screen in 47 multiple myeloma cell lines against the NCATS MIPE library collection: KMS28BM_JCRB cell viability assay (AID 1919874); note: nearly all actives have a fitted effect of over 35% in size; note: potency is the fitted concentration of half-maximal effect
Procedure, shortened: as §1

[5] = qHTS drug screen for cell cycle checkpoint inhibitors in PARPi-resistant BRCA-mutant ovarian cancer cell lines. (AID 1963452; calls by dose curve); conditions: PEO1/OlaR viability, CellTiter-Glo luminescence, 96 h, stronger effect = lower value
Procedure, shortened: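 PEO1, PEO4 and PEO1/OlaR ovarian cancer cells, 600 per well, exposed 96 h at 37C to a dilution series. Viability read by CellTiter-Glo luminescence, normalized to DMSO and empty wells; activity summarized as Z-AUC.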

[6] = qHTS for identification of novel therapeutic agents for treatment of microphthalmiaassociated transcription factor (MiT) renal cell carcinoma (RCC) (AID 1963991; calls by dose curve; note: potency is the fitted concentration of half-maximal effect); conditions: CellTiter-Glo, 48 h; for z-score: stronger effect = lower value
Procedure, shortened: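 Viability of three TFE3-fusion renal carcinoma lines measured by CellTiter-Glo after 48 h treatment with each of 1912 compounds at 11 concentrations. Responses scaled between DMSO (100%) and empty wells (0%) before curve fitting.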

[7] = measured here: PEO1 parental Z-AUC
[8] = TFE3-RCC UOK109 viability, measured here: UOK109 Z-AUC
[9] = TFE3-RCC viability, measured here: UOK124 Z-AUC
[10] = TFE3-RCC viability, measured here: UOK145 Z-AUC

Row | Structure (SMILES) | Potency [1] | Potency [2] | Potency [3] | Potency [4] | Z-AUC [5] | Z-AUC [5, 7] | Z-AUC ([5]; measured here: PEO4 Z-AUC) | z-score [6, 8] | z-score [6, 9] | z-score [6, 10] | Potency ([6]; TFE3-RCC UOK109 viability)
1 | O=S(=O)(F)Cc1ccccc1 | inactive | inactive | inactive | inactive | -0.434 (inactive) | -0.355 | 0.278 | 0.128 | -1.89 | 0.531 | 
2 | O=C(Nc1ccncc1)C(=O)c1cn(Cc2ccc(Cl)cc2)c2ccccc12 | 0.418 µM (active) | 0.105 µM (active) | 0.0053 µM (active) | 0.0047 µM (active) | -0.51 (inactive) | -1.11 | -0.872 | -1.08 | -1.43 | -1.01 | 0.469 µM (active)
3 | COCC1(CO)C(=O)C2CCN1CC2 (stereo not drawn) | 20.9 µM (active) | 11.8 µM (active) | 7.43 µM (active) | 23.5 µM (active) | 0.503 (inactive) | 0.336 | 0.128 |  |  |  | 
4 | COC[C@H]1OC(=O)c2coc3c2[C@@]1(C)C1=C(C3=O)[C@@H]2CC[C@H](O)[C@@]2(C)C[C@@H]1OC(C)=O | 2.96 µM (active) | 1.87 µM (active) | 1.66 µM (active) | 9.35 µM (active) |  |  |  |  |  |  | 
5 | CCNC(=O)CC1N=C(c2ccc(Cl)cc2)c2cc(OC)ccc2-n2c(C)nnc21 (stereo not drawn) | 4.69 µM (active) | 16.6 µM (active) | 18.7 µM (active) | 18.7 µM (active) | 0.242 (inactive) | 0.653 | 0.806 |  |  |  | 
6 | O=c1[nH]c2ccccc2n1C1CCN(Cc2ccc(-c3[nH]c4cc5ncnc5cc4nc3-c3ccccc3)cc2)CC1 | 13.2 µM (active) | 18.7 µM (active) | 20.9 µM (active) | 18.7 µM (active) | -0.823 (inactive) | -0.392 | -0.582 |  |  |  | 
7 | COc1ccc2c(c[n+](C)c3c4cc5c(cc4ccc23)OCO5)c1OC | 8.33 µM (active) | 9.35 µM (active) | 3.32 µM (active) | 2.96 µM (active) | -0.492 (inactive) | 0.375 | 0.195 |  |  |  | 
8 | C=C[C@@H]1CN2CCC1C[C@H]2[C@H](O)c1ccnc2ccccc12 (stereo partly drawn) | 18.7 µM (active) |  |  |  |  |  |  |  |  |  | 
9 | CCN1CCN(C(=O)Cc2ccc(Nc3ncc(F)c(Nc4ccc(C(=O)Nc5ccccc5Cl)cc4)n3)cc2)CC1 | 18.7 µM (active) | 6.62 µM (active) | 0.743 µM (active) | 1.87 µM (active) | 0.278 (inactive) | -0.415 | -1.09 |  |  |  | 
10 | O=C(NCC1CCOCC1)c1cnc(Nc2ccc(Cl)cc2Cl)nc1C(F)(F)F | inactive | inactive | inactive | inactive | 1.22 (inactive) | 0.764 | 1.04 |  |  |  | 
11 | CC1(N2CCC(n3c([C@@H]4CCCNC4)nc4ccccc43)CC2)CCCCCCC1 | 20.9 µM (active) | 18.7 µM (active) | 13.2 µM (active) | 23.5 µM (active) | 1.01 (inactive) | 0.227 | 0.462 |  |  |  | 
12 | CC1=C(O)C(=O)C=C2C1=CC=C1[C@@]2(C)CC[C@@]2(C)[C@@H]3C[C@](C)(C(=O)O)CC[C@]3(C)CC[C@]12C | 1.18 µM (active) | 0.833 µM (active) | 0.935 µM (active) | 0.833 µM (active) | -0.53 (inactive) | -1.33 | -0.972 | -1.17 | -1.16 | -1.07 | 2.64 µM (active)
13 | O=c1cccc2n1CC1CNC[C@H]2C1 | inactive | inactive | 6.62 µM (active) | 5.26 µM (active) | 1.36 (inactive) | 1.98 | 1.69 |  |  |  | 
14 | O=c1[nH]c2ccc(Cl)cc2c(N[C@@H]2CN3CCC2CC3)c1-c1nc2ccccc2[nH]1 | 5.9 µM (active) | 5.9 µM (active) | 0.235 µM (active) | 1.32 µM (active) | -1.21 (inactive) | -1.35 | -1.24 | -0.938 | -2.71 | -1.04 | 3.72 µM (active)
15 | O=[N+]([O-])c1ncc[nH]1 | inactive | inactive |  |  |  |  |  |  |  |  | 
16 | CC[C@@H](C(N)=O)N1CCCC1=O | inactive | inactive | inactive | inactive | -0.418 (inactive) | -0.901 | -0.237 | 1.12 | 0.779 | 0.655 | 
17 | C[C@@H]1CC[C@@]2(OC1)O[C@H]1C[C@H]3[C@@H]4CC=C5C[C@@H](O[C@@H]6O[C@H](CO)[C@@H](O[C@@H]7O[C@@H](C)[C@H](O)[C@@H](O)[C@@H]7O)[C@H](O)[C@@H]6O[C@@H]6O[C@@H](C)[C@H](O)[C@@H](O)[C@@H]6O)CC[C@]5(C)[C@@H]4CC[C@]3(C)[C@@H]1[C@H]2C | 2.35 µM (active) | 2.09 µM (active) | 2.35 µM (active) | 2.96 µM (active) |  |  |  |  |  |  | 

Row | Structure (SMILES) | Potency [1] | Potency [2] | Potency [3] | Potency [4] | Z-AUC [5] | Z-AUC [5, 7] | Z-AUC ([5]; measured here: PEO4 Z-AUC) | z-score [6, 8] | z-score [6, 9] | z-score [6, 10] | Potency ([6]; TFE3-RCC UOK109 viability)
18 | COc1cc([C@@H]2c3cc4c(cc3[C@@H](O)C3COC(=O)C32)OCO4)cc(OC)c1O (stereo partly drawn) | 0.118 µM (active) | 0.0418 µM (active) | 0.0093 µM (active) | 0.0033 µM (active) | -0.729 (inactive) | -0.507 | -1.03 | -1.65 | -1.93 | -1.12 | 0.0418 µM (active)
19 | CC(C)(C)[C@]1(O)C[C@@H]2OC(=O)C[C@@]23C(=O)O[C@@H]2OC(=O)[C@H](O)C213 (stereo partly drawn) | inactive | inactive | inactive | inactive |  |  |  |  |  |  | 
20 | CC=C(C)C(=O)O[C@H]1C(C)=C2[C@@H]3OC(=O)[C@@](C)(O)[C@@]3(O)[C@@H](OC(=O)CCC)C[C@](C)(OC(C)=O)[C@@H]2[C@@H]1OC(=O)CCCCCCC | 0.0743 µM (active) | 0.0332 µM (active) | 0.0332 µM (active) | 0.166 µM (active) |  |  |  |  |  |  | 
21 | CC(=O)O[C@@]12CO[C@H]1C[C@H](O)[C@@]1(C)C(=O)[C@H](O)C3=C(C)[C@@H](O)C[C@@](O)([C@@H](OC(=O)c4ccccc4)[C@@H]21)C3(C)C | 2.96 µM (active) | 9.35 µM (active) | 2.35 µM (active) |  |  |  |  |  |  |  | 
22 | CN[C@@H]1Cc2cccc3[nH]c(=O)n(c23)C1 | inactive | inactive | inactive | inactive | 1.45 (inactive) | 1.4 | 1.34 |  |  |  | 
23 | CO[C@H]1CCC(O[C@H]2C[C@H]([C@]3(C)CC[C@]4(C[C@H](O)[C@@H](C)[C@@H]([C@@H](C)C=C(C)C(=O)[C@H](C)C[C@H](C)C(=O)O)O4)O3)O[C@]3(O[C@@H]([C@H]4O[C@@](O)(CO)[C@H](C)C[C@H]4C)C[C@H]3C)[C@H]2C)O[C@H]1C (stereo partly drawn) | 0.935 µM (active) | 0.296 µM (active) | 0.935 µM (active) | 0.332 µM (active) |  |  |  |  |  |  | 
24 | N=c1c2c(-c3ccccc3)c(-c3ccccc3)n(Cc3ccccc3)c2ncn1C1CCC(O)CC1 (stereo not drawn) | 14.8 µM (active) | 5.9 µM (active) | 2.09 µM (active) | 3.32 µM (active) | 0.292 (inactive) | -0.41 | -0.216 |  |  |  | 
25 | CC(=Cc1csc(C)n1)[C@@H]1C[C@H]2O[C@]2(C)CCC[C@H](C)[C@@H](O)[C@@H](C)C(=O)C(C)(C)[C@@H](O)CC(=O)O1 | inactive | inactive | inactive | inactive |  |  |  |  |  |  | 
26 | C[C@]12CC[C@H]3[C@@H](CCC4=CC(=O)CC[C@@]43C)[C@H]1CC[C@H]2O | inactive | inactive |  |  |  |  |  |  |  |  | 
27 | CCc1c(C(=O)C(N)=O)c2c(OCC(=O)O)cccc2n1Cc1ccccc1 | inactive | inactive | inactive | inactive | 0.107 (inactive) | 0.125 | 0.188 | -0.00568 | 0.644 | -1.8 | 
28 | CN1[C@H]2CC(O)C[C@H]1[C@H]1O[C@H]12 (stereo partly drawn) | 18.7 µM (active) | 23.5 µM (active) |  |  |  |  |  |  |  |  | 
29 | Cc1[nH]nc2ccc(-c3cncc(OC[C@@H](N)Cc4c[nH]c5ccccc45)c3)cc12 | 3.32 µM (active) | 14.8 µM (active) | 0.372 µM (active) | 0.296 µM (active) | -2.34 (inactive) | -1.86 | -2.37 |  |  |  | 
30 | Cc1c(N)nc([C@H](CC(N)=O)NC[C@@H](N)C(N)=O)nc1C(=O)N[C@H](C(=O)N[C@@H](C)[C@H](O)[C@@H](C)C(=O)N[C@@H](C(=O)NCCc1nc(-c2nc(C(=O)NCCC[S+](C)C)cs2)cs1)[C@@H](C)O)C(O[C@H]1O[C@H](CO)[C@H](O)[C@@H](O)[C@@H]1O[C@H]1O[C@H](CO)[C@@H](O)[C@H](OC(N)=O)[C@H]1O)c1cnc[nH]1 (stereo partly drawn) | inactive | 2.35 µM (active) | inactive | 7.43 µM (active) |  |  |  |  |  |  | 
31 | CCN1C[C@]2(OC(=O)c3ccccc3NC(C)=O)CC[C@H](OC)[C@@]34[C@H]5CC6[C@@H](OC)C[C@](O)(C(C[C@@H]23)[C@@H]14)[C@@]5(O)[C@@H]6OC | inactive | inactive | inactive | inactive | 0.577 (inactive) | 1.09 | 1.24 | 0.543 | 0.783 | 0.781 | 
32 | Cc1c(C(=O)c2cccc3ccccc23)c2cccc3c2n1[C@H](CN1CCOCC1)CO3 | 23.5 µM (active) | 23.5 µM (active) | 23.5 µM (active) | 23.5 µM (active) |  |  |  |  |  |  | 
33 | c1ccc(CCCN2CCN(CCOC(c3ccccc3)c3ccccc3)CC2)cc1 | 20.9 µM (active) | 26.4 µM (active) | 20.9 µM (active) | 20.9 µM (active) |  |  |  |  |  |  | 
34 | C#C[C@]1(O)C=C[C@@H]2[C@@H]3CCC4=CC(=O)CC[C@@H]4[C@H]3CC[C@@]21CC | inactive | inactive |  | inactive |  |  |  | 1.02 | 0.666 | -1.42 | 
